# Screening results (PubChem BioAssay)
# RE007 growth inh: less growth of the S. pombe RE007 Vpr strain; S. pombe RE007 Vpr strain, BacTiter-Glo ATP luminescence, 24 h; Potency, µM (doses to about 92.2 µM), actives largely listed as inhibitors; hit rate 0.21% among 360,000; AID 651644; active = well fitted falling curve with a large enough effect; inconclusive = small, poorly fitted or top-dose-only effect; inactive = no such curve, though single readings can be large or run the other way; note: nearly all actives have a fitted effect of over 50% in size
#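 Fission yeast RE007 carrying one integrated HIV-1 vpr copy, seeded at OD 0.01 in PMG+AL medium with 23 nL pinned compound. Grown 24 h at 30 degrees; viability read by BacTiter-Glo luminescence after 5 min.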
# AmpC inh no detg: blocks E. coli AmpC beta-lactamase in detergent-free assay | P00811 | AmpC nitrocefin hydrolysis, absorbance 480 nm, 0.0001% Triton | Potency, µM (series often up to 57.1 µM), most hits filed as inhibitors | hit rate 0.52% among 330,000 | AID 485341; note: nearly all actives have a fitted effect of over 20% in size
# Target sequence (P00811 whole entry, looked up): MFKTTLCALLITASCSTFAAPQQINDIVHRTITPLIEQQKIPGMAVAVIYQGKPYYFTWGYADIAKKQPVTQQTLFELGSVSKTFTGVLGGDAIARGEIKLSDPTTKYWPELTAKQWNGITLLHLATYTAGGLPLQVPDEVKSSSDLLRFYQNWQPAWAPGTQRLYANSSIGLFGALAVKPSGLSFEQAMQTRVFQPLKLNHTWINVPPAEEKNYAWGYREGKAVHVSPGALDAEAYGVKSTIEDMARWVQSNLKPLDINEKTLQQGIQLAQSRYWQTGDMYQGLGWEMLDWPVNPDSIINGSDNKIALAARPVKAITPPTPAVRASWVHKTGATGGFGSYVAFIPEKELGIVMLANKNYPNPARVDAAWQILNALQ
#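 AmpC (5.3 nM in the dispensed reagent) in 20 mM phosphate pH 7.0 with 0.01% (detergent screen) or 0.0001% Triton X-100 was preincubated with compounds for 15 min at room temperature. Nitrocefin was then added from an 800 uM solution, and hydrolysis was followed at 480 nm.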
# FBPA Giardia inh: inhibitors of Giardia lamblia fructose-1,6-bisphosphate aldolase; purified Giardia FBPA; A8B2U2; Potency, µM (titrated, usually from 59.6 µM), usual class: inhibitors; hit rate 0.71% among 290,000; note: nearly all actives have a fitted effect of over 55% in size
# Target sequence (A8B2U2 whole entry, looked up): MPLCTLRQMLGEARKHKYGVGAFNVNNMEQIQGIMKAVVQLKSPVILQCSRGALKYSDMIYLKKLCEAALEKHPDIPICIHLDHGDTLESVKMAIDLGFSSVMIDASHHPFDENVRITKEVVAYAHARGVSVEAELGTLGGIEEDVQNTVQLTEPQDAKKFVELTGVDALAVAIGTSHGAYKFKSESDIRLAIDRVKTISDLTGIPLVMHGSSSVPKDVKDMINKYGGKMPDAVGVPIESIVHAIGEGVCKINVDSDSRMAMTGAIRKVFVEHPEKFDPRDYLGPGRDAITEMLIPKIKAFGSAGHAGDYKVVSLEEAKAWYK
#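 Giardia FBPA (40 nM reagent) was preincubated 10 min at RT with compound (up to 57.5 uM final), then substrate plus GAPDH/TPI/NAD/arsenate coupling system with diaphorase/resazurin was added; resorufin fluorescence (525/598 nm) was read after 20 min.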
# Sm TGR inh: inhibitors of Schistosoma mansoni thioredoxin glutathione reductase; Q962Y6; purified TGR, DTNB reduction, TNB absorbance 405 nm; Potency, µM (series often up to 114 µM), hits mostly inhibitors; hit rate 3% among 360,000; AID 485364; note: nearly all actives have a fitted effect of over 60% in size
#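 TGR 20 nM + NADPH 100 uM (dispensed conc.), cpd preinc 15 min RT; start with NADPH (500 uM addition) then DTNB (15 mM addition). Kinetic TNB absorbance, 405 nm filter. Four-parameter Hill fit across titration.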
# AmpC detergent: AmpC beta-lactamase inhibition with detergent present | AmpC hydrolysis of nitrocefin, absorbance 480 nm, 0.01% Triton | P00811 | hit rate 0.041% among 370,000 | AID 485294 | Potency, µM (series often up to 114 µM), most hits filed as inhibitors; note: nearly all actives have a fitted effect of over 25% in size
#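 20 mM phosphate pH 7.0 + 0.01% (detergent screen) or 0.0001% Triton X-100; 5.3 nM AmpC reagent; cpd preinc 15 min RT; nitrocefin (800 uM stock) to start; A480 q20 s × 4 min; Activity was normalised to no-enzyme and no-compound control wells.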
# Numbers stand for hits; i = inactive; ? = inconclusive; nt = no result shown; ! = a repeat was not active; [ ] = another dose, or the depositor's remark. An excerpt weighted towards active compounds, which were near 3.4% of everything screened. Unless noted, calls come from the whole dose curve; as a rule, active = well fitted curve in the direction sought with a large enough effect; inconclusive = small, poorly fitted or top-dose-only effect, or another doubt; inactive = no such curve, though single readings can be large; an effect the other way counts as inactive or inconclusive.
SMILES,RE007 growth inh,AmpC inh no detg,FBPA Giardia inh,Sm TGR inh,AmpC detergent
COc1ccc(C(C)=O)cc1COC(=O)CNC(=O)c1ccc(Cl)cc1,i,i,i,3.2µM,i
O=C(CSc1nnc(-c2cccnc2)n1Cc1ccco1)c1ccc(Br)cc1,i[3.69 µM],i,i,?,?
CCOC(=O)C1=C(C)NC(=S)NC1c1ccc(-c2cccc(Cl)c2C)o1 (centres undefined),i,i,?,?,i
CC(C)(C)c1ccc(/C=C/C(=O)Nc2nncs2)cc1,i,i,i,i,i
Cc1ncc(C[n+]2csc(C)c2C)c(N)n1,i,i,i,25µM,i
CC1(C)CSC(=NCCc2ccccc2)N1C(=O)c1ccc(C#N)cc1,i,i,i,i,i
COc1cccc(NC(=O)C2CC(=O)n3cnnc3S2)c1 (centres undefined),35µM,i,?,0.63µM,i
O=C1Cc2ccccc2C(=O)N1CCc1ccccc1,i,i,?,i,i
Cc1ccc(SCC(=O)c2ccc(CC(=O)O)s2)cc1,i,20µM,i,i,i
Cc1ccc(CC2C(=O)N(C)C(=O)N(C)C2=O)s1,i,i,i,40µM,i
CC(C)[C@@H](NC(=O)C1CCN(C(=O)[C@@H]2CCCN2C(=O)OC(C)(C)C)CC1)C(=O)NCc1ccc(F)cc1,i,i,i,i,?
O=C(NC(Cc1ccccc1)C(=O)O)C1CCN(S(=O)(=O)c2cccc(C(F)(F)F)c2)CC1 (centres undefined),i,i,i,i,i
Cn1c(/C=C/c2ccccc2)nc2ccccc21,?,i,i,i,i
COc1ccc(NC(=O)Cn2cc(C(=O)c3cccs3)c3ccccc32)cc1,nt,nt,nt,i,i
Cc1ccc(NC(=O)CCNS(=O)(=O)c2ccc3c(c2)CCN3C(=O)C2CC2)c(Cl)c1,nt,nt,nt,?,i
Oc1ccc(/C=N/n2c3ccccc3c3ccccc32)cc1,32µM,i,i,i,i
Cc1ccc2cc(NC(=O)c3ccc(C(C)(C)C)cc3)ccc2n1,i,i,i,i,i
Nc1c(N(Cc2ccco2)C(=O)c2ccc(Cl)cc2)c(=O)[nH]c(=O)n1Cc1ccccc1,i,i,nt,i,i
O=C(NCCSCc1ccco1)c1ccc(=O)[nH]c1,i,i,i,35.5µM,i
CCOc1ccc(C(=O)NCC(=O)OCc2cc(C(C)=O)ccc2OC)cc1,i,i,i,7.1µM,i
Cn1c(=O)c2c(nc(OC3CCCCCC3)n2C)n(C)c1=O,i,nt,nt,nt,nt
COC(=O)C1=C(C)NC(=O)NC1c1ccc(-c2ccccc2Cl)o1 (centres undefined),i,i,i,25.1µM,i
COc1cc(C2CC(=O)N3CN(c4ccccc4C)CSC3=C2C#N)cc(OC)c1OC (centres undefined),nt,i,4.46µM,?,i
Nc1c(N(Cc2ccco2)C(=O)COc2ccc(Cl)cc2)c(=O)[nH]c(=O)n1Cc1ccccc1,i,nt,nt,nt,nt
Cc1ccc(CNC(=O)Nc2ccc(F)cc2)n1C,i,i,i,14.1µM,?
SMILES,RE007 growth inh,AmpC inh no detg,FBPA Giardia inh,Sm TGR inh,AmpC detergent
CCC(=O)N(CCC1(C(C)C)CCOC(C)(C)C1)C(C)c1cccs1 (centres undefined),i,i,i,i,i
CCOc1ccc(NC(=O)CS(=O)CC(=O)N(CC(=O)NC(C)(C)C)C2CCCC2)cc1 (centres undefined),i,i,i,i,i
CCN(CC)S(=O)(=O)c1cc(C)ccc1NC(=S)Nc1cccnc1,i,i,i,22µM,i
CCOC(=O)N1CCN(c2cc(=O)n(-c3ccc(Br)cc3)c(=O)[nH]2)CC1,i,0.562µM,i,i,?
O=C(c1ccncc1)c1ccc(N2CCN(C3CC(=O)N(Cc4cccs4)C3=O)CC2)cc1 (centres undefined),i,i,i,?,i
Cc1ccc(S(=O)(=O)N2CC2(C)CCl)cc1 (centres undefined),i,i,i,50µM,i
N#C/C(=C\c1ccc(N2CCOCC2)o1)c1ccccc1,?,i,?,1.1µM,i
COC(=O)c1ccc2c(c1)N(Cc1cc(C)ccc1C)C(=O)c1ccccc1S2=O (centres undefined),nt,i,i,i,i
Cc1ccccc1Oc1cc(-n2ncc(Cl)c(Cl)c2=O)ncn1,?,i,i,2µM,i
CC(C)NC(=O)C1CCN(C2CCN(C(=O)/C=C/c3cccs3)CC2)CC1,i,i,i,i,i
Cc1ccc(C)c(Cn2c(=O)n(-c3ccc(CC(=O)NCc4ccco4)cc3)c(=O)c3sccc32)c1,i,11µM,i,i,?
COc1ccc(NC(=O)C2CC(=O)n3ncnc3N2)cc1 (centres undefined),i,i,i,i,i
O=C(O)CCc1ccc(-c2cccs2)n1NC(=O)c1ccco1,i,i,i,?,i
Cc1[nH]c2ccccc2c1C(=O)CN1CCC2(CC1)OCCO2,i,i,i,45µM,i
CN(C)c1ccc(CNC(=O)c2ccc(NC(=O)c3nsc4ccccc34)cc2)cc1,nt,nt,nt,i,i
CC(C)CN(C(=O)c1ccc(N2CCCC2=O)cc1)c1c(N)n(Cc2ccccc2)c(=O)[nH]c1=O,i,i,nt,39.8µM,i
CN(c1ccc(OCc2nnc(-c3ccccc3)o2)cc1)S(=O)(=O)c1ccccc1,i,i,i,i,i
CN1CCN(Cc2cc(C(C)(C)C)c(O)c(C(C)(C)C)c2)CC1,i,i,?,3.5µM,i
COCCOC(=O)C1=C(C)NC(=O)NC1c1ccc(-c2cc(Cl)ccc2Cl)o1 (centres undefined),i,i,i,17.8µM,i
COc1ccc(NC(=S)NC(NC(=O)c2cccc(Cl)c2)C(Cl)(Cl)Cl)c([N+](=O)[O-])c1 (centres undefined),i,i,i,i,i
CN1c2ccccc2C(C)(C)C12CC(CCl)=NO2 (centres undefined),i,i,i,40µM,i
CCNC(=S)Nc1cccc(S(=O)(=O)NC2=NCCC2)c1,i,i,i,i,i
CC(C)(C)c1ccc(OC(=O)c2ccccc2)cc1,i,i,i,i,i
O=C(CCS(=O)(=O)Cc1ccccc1F)N1CCc2ccccc2C1,i,i,i,i,i
CCOC(=O)/C(C#N)=C/C1=C(N2CCCC2)CC(C)(C)OC1,i,i,i,i,i
SMILES,RE007 growth inh,AmpC inh no detg,FBPA Giardia inh,Sm TGR inh,AmpC detergent
O=C(COC(=O)/C=C/c1ccco1)NCc1ccco1,i,i,i,?,i
O=C(Nc1ccc(C(=O)N2CCCCC2)cc1)c1ccccc1Cl,i,i,nt,i,i
COC(=O)C1=COC(C)C2CN3CCc4c([nH]c5cc(OC)c(OC)cc45)C3CC12 (centres undefined),i,i,?,20µM,i
O=C(NCc1ccc(Cl)cc1)C1CCN(S(=O)(=O)c2ccccc2)CC1,i,i,i,25.1µM!,i
CN1CCCN(C(=O)c2ccccc2Cl)CC1,i,i,i,i,i
C=C(C)C(=O)OC1(C(F)(F)F)Oc2cc(C)ccc2NC1=O (centres undefined),i,i,i,40µM,?
C=CCNC(=O)CC(=O)N/N=C/c1ccc(C(=O)OC)cc1,i,?,i,i,i
CCc1cc2c(=O)n(Cc3ccco3)c(SCc3c(C)noc3C)nc2s1,i,i,i,11µM,?
